In ChEMBL document CHEMBL3988442, “University of Dundee, Small-Polar-MMV Screening Library” (2021):

Key:
[1] = biological target: T1, Aspartate--tRNA(Asp/Asn) ligase (Mycobacterium tuberculosis (strain ATCC 25618 / H37Rv)) (UniProt P9WFW3); test: Assay for Asp RNA synthetase-1 from Mycobacterium tuberculosis; type: functional; design: scale not given: direction of the effect not stated beside the values; settings: 30 µM; further: in the data most compounds retested in dose-response had high values
T1 sequence (whole entry): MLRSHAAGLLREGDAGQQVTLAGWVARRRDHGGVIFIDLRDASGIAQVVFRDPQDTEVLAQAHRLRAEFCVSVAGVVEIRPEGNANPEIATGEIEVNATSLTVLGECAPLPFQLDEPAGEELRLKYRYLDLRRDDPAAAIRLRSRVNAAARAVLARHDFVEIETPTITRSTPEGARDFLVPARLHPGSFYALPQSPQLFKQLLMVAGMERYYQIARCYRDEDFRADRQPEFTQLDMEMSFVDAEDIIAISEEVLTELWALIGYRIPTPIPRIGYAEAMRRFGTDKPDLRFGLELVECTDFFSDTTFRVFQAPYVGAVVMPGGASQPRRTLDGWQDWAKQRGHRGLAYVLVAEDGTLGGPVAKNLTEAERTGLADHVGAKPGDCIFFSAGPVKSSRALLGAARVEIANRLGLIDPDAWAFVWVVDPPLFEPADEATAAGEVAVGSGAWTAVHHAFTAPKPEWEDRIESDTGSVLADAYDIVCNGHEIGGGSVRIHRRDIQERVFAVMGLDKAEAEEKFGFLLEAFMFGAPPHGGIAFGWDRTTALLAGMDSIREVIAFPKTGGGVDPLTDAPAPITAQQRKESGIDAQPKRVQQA

[2] = biological target: Shiga toxin 2 (Escherichia coli O157:H7) (UniProt P09385+P09386); test: E. coli 0.157:H7 Shiga Toxin SOP - stx2 screening assay; type: functional; design: scale not given: direction of the effect not stated beside the values; settings: 30 µM

| Structure (SMILES) | Percent Effect [1] [%] | Percent Effect [2] [%] |
| --- | --- | --- |
| CCc1ccc(S(=O)(=O)Nc2cc(OC)c(OC)cc2C(=O)O)s1 | 5.87 | 27.3 |
| CCC(=O)N1CCC(c2nnc(Cn3cccn3)n2C2CC2)CC1 | -6.07 | -3.53 |
| CCN1CCC2(CC1)CC(NC(=O)N(C)C)c1cc(C)ccc12 (centres undefined) | 2.85 | -28.6 |
| CC(C)c1cc(NC(=O)CN2CCc3c(nc(C(C)C)n3C)C2)on1 | -3.67 | -13.4 |
| O=C(C1CCCC1)N1CCN(Cc2nc(-c3ccco3)no2)CC1 | -3 | -10.1 |
| CCO[C@H]1CO[C@@]2(CCCN(Cc3nc(C)cs3)C2)C1 | -4.51 | -13.5 |
| CCN1CCCn2c(nc(CNC(=O)c3ccsc3)cc2=O)C1 | 7.56 | 11.3 |
| O=C(NC1CCCN(c2ncccn2)C1)c1ccoc1 (centres undefined) | -4.64 | -14.5 |
| COc1cc(C)nc(N2CCN(C(=O)CCn3cc(C)cn3)CC2)n1 | -3.63 | 12 |
| Cc1ccc(C(NC(=O)CC2CCN(C(C)C)CC2)C(=O)O)cc1 (centres undefined) | -0.279 | 10.7 |
| Cc1csc(N2CCN(C(=O)Cc3ccc(C)s3)CC2)n1 | -4.4 | 12.2 |
| NS(=O)(=O)CCNC(=O)c1ccc(-c2ccc(F)cc2)cc1F | 16.3 | -53.6 |
| Cc1nc(CN2CCC3(CCCN(Cc4cnn(C)c4)C3)C2=O)cs1 (centres undefined) | -3.23 | -23.7 |
| O=C(Cc1cccc(F)c1)NCCNCc1ccc2c(c1)CCO2 | -0.182 | -76.4 |
| N#CC1CCCN(c2nc(-c3ccccc3)nc3c2CCNCC3)C1 (centres undefined) | 0.524 | -18.1 |
| Cc1ccc(N2CCCN(C(=O)c3cc(Cl)c[nH]3)CC2)nn1 | -1.03 | -26.5 |
| CN(Cc1cc(-c2ccccc2)no1)C1CCCN(c2cccnn2)C1 (centres undefined) | -2.03 | -0.584 |
| CC(C)c1nc(CN2CCCCC2)cs1 | -3.66 | 7.17 |
| CC(C)c1n[nH]c(C(=O)Nc2cc[nH]n2)c1Br | -4.43 | 13.3 |

| Structure (SMILES) | Percent Effect [1] [%] | Percent Effect [2] [%] |
| --- | --- | --- |
| Cc1ccc(CCNC(=O)N2CCCC(Cc3nccn3C)C2)cn1 (centres undefined) | -1.82 | -13.3 |
| COCC(=O)N1CCC[C@]2(C(=O)N(C)C)CN(c3ccccn3)C[C@@H]2C1 | -2.71 | -6.93 |
| O=C(COC[C@H]1CC[C@H]2[C@H](CCN2c2ncccn2)O1)N1CCCC1 | -2.51 | -24.1 |
| Cc1cc(C)n(C2CN(CC(=O)N3CCOCC3)C2)n1 | -0.655 | 9.68 |
| CCc1ccc(CN(CCCn2ccnc2)Cc2ccc(C)s2)o1 | 2.1 | -1.1 |
| CC(C)N(C)CCCNC(=O)c1cnc(-c2ccccc2)nc1 | 3.09 | -37.7 |
| CCN1CC2(CC1=O)CN(Cc1ccco1)CCN(C(=O)N(C)C)C2 (centres undefined) | -2.71 | -10.3 |
| CS(=O)(=O)NCc1n[nH]c2c1CCN(C(=O)c1ccsc1)C2 | 9.64 | -7.46 |
| Cc1ccc(-c2ncc(C(=O)NCCNc3ncccn3)s2)c(C)c1 | 7.92 | -13.5 |
| CC(C)CC(=O)N1CCc2nc(N3CCOCC3)nc(NC(C)C)c2C1 | -3.63 | 6.88 |
| O=C(c1cccs1)N1CC[C@H](O)[C@@H]1Cc1ccccc1 | 0.296 | -7.22 |
| CC(C)c1ncc2c(n1)CN(Cc1nc(-c3cccs3)no1)CC2 | 0.321 | 13.1 |
| CCn1ccc(C(=O)NCCCN2CCOCC2)n1 | 8.41 | -55.1 |
| Cc1ccc(C)c(C(NC(=O)C(C)(C)C)c2cccnc2)c1 (centres undefined) | -1.21 | 1.8 |
| Cc1cc(C(=O)NCCN2CCCC(C)C2)nn1C (centres undefined) | -4.16 | 11.8 |
| O=C(CNC(=O)N1CCc2c([nH]c3ccc(Cl)cc23)C1)N1CCOCC1 | 3.4 | -37.6 |
| CCn1cnnc1CNC(=O)N1CCN(c2nc(C)c(C)s2)CC1 | -5.01 | -22.1 |
| O=S(=O)(Nc1cnn(C2CCOCC2)c1)c1c(F)cccc1F | 2.52 | 1.54 |
| CC(C)c1nc(C2CCCN(C(=O)c3ccc4[nH]cnc4c3)C2)no1 (centres undefined) | 2.42 | 0.178 |

| Structure (SMILES) | Percent Effect [1] [%] | Percent Effect [2] [%] |
| --- | --- | --- |
| CN(Cc1cccc(O)c1)CC1CCCN(CCc2ccc(Cl)cc2)C1 (centres undefined) | 4.47 | -33.8 |
| Cc1ccc(C(=O)N2CCN(CC(O)c3ccc(F)cc3)CC2)s1 (centres undefined) | 0.567 | 32.2 |
| Cc1noc(C(C)N2CCN(CC(=O)N3CCOCC3)CC2)n1 (centres undefined) | -8.27 | -0.00886 |
| CCC(C)(C)NC(=O)CN(C)C(c1cccc(F)c1)c1ccccn1 (centres undefined) | -1.18 | 15.1 |
| CC(=O)c1cccc(OCCCC(=O)NCC2CCCN2C)c1 (centres undefined) | -2.48 | -4.3 |
| CC(=O)Nc1nc(CN2CCCC2c2cnn(C)c2)cs1 (centres undefined) | -1.4 | -28.6 |
| O=C(NCCCN1CCOCC1)c1cc(-c2ccc3c(c2)CCO3)n[nH]1 | -2.27 | -67.7 |
| CC(c1ccc(Cl)cc1)N1CCN(CCNS(C)(=O)=O)CC1 (centres undefined) | 1.42 | -11.7 |
| O=C(NCc1ccccn1)NC1CCOc2ccccc21 (centres undefined) | -6.21 | -20.3 |
| CCC(=O)N1CCC(c2nc3ccc(NC(C)C)cn3n2)CC1 | -3.11 | -40.8 |
| CCc1ncc2c(n1)CN(CC(=O)Nc1nnc(C)s1)CC2 | 4.25 | -18.6 |
| O=C(NCc1cccc2cccnc12)N1CCC(n2cncn2)CC1 | -6.04 | 8.18 |
| O=C1COC2(CCN(Cc3ccc(F)cc3)CC2)CN1 | 0.549 | 11.4 |
| c1ccc(-c2ccc(C3CNCCO3)nc2)cc1 (centres undefined) | 7.81 | -59.5 |
| COCC1Cn2nnc(-c3cnn(C)c3)c2CN1Cc1ccco1 (centres undefined) | 0.436 | -1.07 |
| CC1CN(C(=O)NCCCn2cncn2)CCO1 (centres undefined) | -7.24 | 31.5 |
| Cn1cnc2c1CCN(Cc1noc(-c3ccccc3)n1)C2 | 3.96 | 12.6 |
| CCn1ncc2c1CCCC2NCc1cccc2c1OCCO2 (centres undefined) | -2.02 | -6.1 |
| Fc1cccc(-c2nc(CN3CCn4c(nnc4C4CC4)C3)co2)c1 | 6.1 | -39.6 |
